In PubChem BioAssay (NCI):
The panel holds about 83,000 compounds, 20% with a hit somewhere; the sample as a whole holds those more often.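 96-well plates, one dose, 48 hours. Percent growth reported; active if below 10.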 Active and inactive are the calls of the source.

What was measured:
Assay in all cases: NCI-60 one-dose screen, 48 h (100 = growth as untreated, 0 = no growth, -100 = all killed)
Conditions in all cases: 10 µM
[1] = tested on: NCI-H23 lung
[2] = tested on: NCI-H226 lung
[3] = tested on: NCI-H322M lung
[4] = tested on: HOP-62 NSCLC
[5] = tested on: NCI-H460 lung
[6] = tested on: NCI-H522 lung
[7] = tested on: A549/ATCC NSCLC
[8] = tested on: 786-0 renal
[9] = tested on: COLO 205 colon
[10] = tested on: DU-145 prostate

Measured: growth

O=C(CCCCC[P+](c1ccccc1)(c1ccccc1)c1ccccc1)NC(COC(=O)C(Cl)Cl)(COC(=O)C(Cl)Cl)COC(=O)C(Cl)Cl
inactive: [1] 108% | [2] 102% | [3] 99.5% | [4] 96.1% | [5] 106% | [6] 126% | [7] 96.5% | [8] 99.6% | [9] 98.1% | [10] 114%

O=C(O)CC(Cl)C(Cl)CC(=O)O (stereo not given)
inactive: [1] 102% | [2] 119% | [3] 93.1% | [4] 110% | [5] 101% | [6] 86.3% | [7] 94.6% | [8] 101% | [9] 112% | [10] 106%

O=c1cc(-c2ccccc2)[nH]n1-c1nc2ccccc2[nH]1
inactive: [1] 56.1% | [2] 67.7% | [3] 49.9% | [4] 48% | [5] 20.7% | [6] 21.6% | [7] 30.7% | [8] 50.1% | [9] 106% | [10] 61.1%

CCN(CC)CCC(CNc1c(C)cnc2cc(Cl)ccc12)c1ccc(Cl)c(Cl)c1 (stereo not given)
active: [9] -56.5%
inactive: [1] 63.7% | [2] 85.9% | [3] 51.8% | [4] 68.8% | [5] 63.8% | [6] 49.2% | [7] 64.1% | [8] 60.2% | [10] 73.8%

COc1ccc(OC)c(/C=C/c2nc(SCc3ccccc3)n(-c3ccc(Cl)cc3)n2)c1
inactive: [1] 54.3% | [2] 72.7% | [3] 82.9% | [4] 79.4% | [5] 24.4% | [6] 66.6% | [7] 46.5% | [8] 48.8% | [9] 114% | [10] 77.7%

COc1ccc([N+](=O)[O-])c(C(=O)O)c1
inactive: [1] 105% | [2] 95% | [3] 93.4% | [4] 100% | [5] 106% | [6] 73.4% | [7] 103% | [8] 101% | [9] 102% | [10] 112%

O=C1N=NC2=C1c1c3ccccc3c(O)n1CC2
active: [6] -36.3%
inactive: [1] 96.7% | [2] 105% | [3] 98.9% | [4] 91.6% | [5] 110% | [7] 45.1% | [8] 101% | [9] 129% | [10] 121%

CC/C(=N\N=C(/CC)c1ccc(Br)cc1)c1ccc(Br)cc1
inactive: [1] 86.2% | [2] 94% | [3] 108% | [4] 94.9% | [5] 105% | [6] 71.5% | [7] 98.7% | [8] 98.9% | [9] 100% | [10] 116%

COc1ccc(NC(=O)CSc2nc3ccccc3c(=O)n2CCc2ccccc2)cc1
inactive: [1] 92.2% | [2] 93.9% | [3] 81.5% | [4] 48.3% | [5] 75.5% | [6] 105% | [7] 75.1% | [8] 95.3% | [9] 95.5% | [10] 101%

Clc1ccc(Nc2ccnc(NCCCNc3ccnc4cc(Cl)ccc34)n2)cc1
active: [3] -16.7% | [5] -28.8% | [6] -76% | [7] -65.1% | [8] -98.9% | [9] -91.1% | [10] 9.74%
inactive: [1] 45.6% | [2] 93.7% | [4] 19.6%

C(CCCC1=NCCO1)CCCC1=NCCO1
inactive: [1] 97.2% | [2] 95.8% | [3] 118% | [4] 107% | [5] 104% | [6] 103% | [7] 101% | [8] 99.1% | [9] 99.5% | [10] 108%

COc1ccc2c(c1)nc(N)c1c3cccnc3cn21
inactive: [1] 33.9% | [2] 69.4% | [3] 72.5% | [4] 42% | [7] 11.8% | [8] 22.7%
active: [5] 1.19% | [6] -2.48% | [9] -31.5% | [10] 5.32%

Cc1ccc(C(=O)Nc2cccc(F)c2)cc1NC(=O)C1(c2ncnc3[nH]ccc23)CC1
inactive: [1] 68.2% | [2] 67.4% | [3] 116% | [4] 67.4% | [5] 96.2% | [6] 61% | [7] 82.4% | [8] 110% | [9] 59.1% | [10] 106%

N#CC1=C(Nc2ccccc2Cl)SC(c2ccccc2O)NC1=O (stereo not given)
inactive: [1] 112% | [2] 120% | [3] 114% | [4] 115% | [5] 121% | [7] 56.4% | [8] 114% | [9] 121% | [10] 117%
active: [6] 1.13%

CCN1CCN(c2nc3ccccc3c3c(=O)c4ccccc4sc23)CC1
inactive: [1] 64.2% | [2] 49.5% | [3] 68.4% | [4] 39.4% | [5] 20% | [6] 35.4% | [7] 31% | [8] 47% | [9] 10.7% | [10] 33%

O=c1[nH]c2ccc(Cl)cc2c2ccccc12
inactive: [1] 86.6% | [2] 85.1% | [3] 42.5% | [4] 72.2% | [5] 42.7% | [6] 109% | [7] 79.5% | [8] 49.5% | [9] 86.5% | [10] 78.2%

O=C1/C(=C\c2ccc(F)cc2)CN(C(=O)c2ccc([N+](=O)[O-])cc2)C/C1=C\c1ccc(F)cc1
inactive: [1] 49.3% | [2] 38.2% | [3] 76.3% | [4] 32.9% | [5] 68.4% | [6] 46.9% | [7] 52.9% | [8] 20.3% | [9] 38.8% | [10] 25.5%

COc1ccc(Cl)cc1C(=O)Nc1nc2ccc(Cl)cc2s1
inactive: [1] 90.5% | [2] 89.2% | [3] 85.6% | [4] 89.4% | [5] 93.7% | [6] 99.4% | [7] 76.7% | [8] 75.8% | [9] 82.8% | [10] 94.9%

O=C(Nc1cccc(Br)c1)c1cc(=O)[nH]c2ccccc12
inactive: [1] 103% | [2] 82.9% | [3] 94.2% | [4] 64.3% | [5] 105% | [6] 86.7% | [7] 94.1% | [8] 103% | [9] 85.1% | [10] 110%

COc1cc(-c2cc(C(=O)N3CCN(C(=O)c4ccccc4NCc4cccs4)CC3)nc3cc(-c4ccccc4)nn23)cc(OC)c1OC
inactive: [1] 85.6% | [2] 78.7% | [3] 72.1% | [4] 87.5% | [5] 38.4% | [6] 18.6% | [7] 50.7% | [8] 85.2% | [9] 56.1% | [10] 81.7%

COc1cc(Cl)cc(-c2nn(-c3cccc(NC(=O)Nc4ccc(Cl)c(Cl)c4)c3)cc2-c2ccncc2)c1
inactive: [3] 32.3% | [4] 15.7% | [7] 11.4% | [8] 19.6% | [10] 12.1%
active: [1] 5.72% | [2] 7.27% | [5] 3.1% | [6] -19% | [9] -70.3%

CCN(CC)CCNC(=O)c1ccc(NC(C)=O)cc1
inactive: [1] 94.5% | [2] 110% | [3] 105% | [4] 103% | [5] 113% | [6] 111% | [7] 98.5% | [8] 108% | [9] 112% | [10] 119%

Cc1cc(Cc2cc(C)c(O)c(C)c2)cc(C)c1O
inactive: [1] 74.1% | [2] 96.6% | [3] 68.2% | [4] 49.8% | [5] 29.1% | [6] 28.5% | [7] 36.8% | [8] 56.2% | [9] 104% | [10] 78.3%

CCN(CCCCCCCCCCN1CC(=O)N(CCCCCCCCCCN(CC)Cc2ccccc2OC)CC1=O)Cc1ccccc1OC
inactive: [3] 18.4%
active: [1] -26.1% | [2] -2.55% | [4] -71.6% | [5] -93.3% | [6] -74% | [7] -48.8% | [8] -72.5% | [9] -91.6% | [10] -52.9%

CN(C)CCNC(=O)c1cccn2c(=O)c3cc4ccccc4cc3nc12
active: [1] -3.24% | [2] -16% | [3] 3.8% | [4] -26.8% | [5] -31.7% | [6] -88.5% | [7] -27.1% | [8] -31.3% | [9] -15.2% | [10] -3.1%

CN1c2ccccc2[C@]2(Cc3ccccc3)Cc3ccccc3N[C@H]12
inactive: [1] 91.4% | [2] 98.2% | [3] 111% | [4] 120% | [5] 111% | [6] 71.7% | [7] 109% | [8] 106% | [9] 118% | [10] 115%

Cc1ccc(Nc2cc(C)nc(NCCCNc3ccnc4cc(Cl)ccc34)n2)cc1
active: [3] -31.8% | [4] -12.4% | [5] -45.4% | [6] -83.5% | [7] -69.3% | [8] -100% | [9] -88.2% | [10] -17.8%
inactive: [1] 17.6% | [2] 48.5%

COc1cc(-c2nnc(-c3c(-c4ccc(F)cc4)nc4ccccn34)o2)cc(OC)c1OC
active: [6] 4.71%
inactive: [1] 80.8% | [2] 53.7% | [3] 91.8% | [4] 62.9% | [5] 52.5% | [7] 70.7% | [8] 64.7% | [9] 107% | [10] 77%
